Bioassay records (PubChem)
Pf growth 96h: P. falciparum growth inhibition at 96 hour, primary screen for plastid delayed-death inhibitors. P. falciparum luciferase reporter growth, 96 h. Potency, µM (titrated, usually from 28.7 µM), for inactives: at the highest dose activity change, negative = inhibition, most hits filed as inhibitors. 320,000 tested, 6.9% active. AID 504834; also: potency is read from the fitted curve at half-maximal effect; % is scaled to controls: 0 for no effect and ±100 for the full control effect
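Cell-based qHTS: luciferase-tagged P. falciparum in erythrocytes (2% hematocrit, 0.05% parasitemia final) incubated with compounds for 96 hours, 37 C, 5% CO2; luciferase detection reagent then added and luminescence measured.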
LmPK inhibitor: blocks Leishmania mexicana pyruvate kinase activity | 290,000 tested, 0.37% active | Potency, µM (highest dose often 57.5 µM), for inactives: at the top dose activity change, negative = inhibition, hits mostly inhibitors | Q27686 | purified LmPK, Kinase-Glo ATP luminescence, 1 h; also: potency is read from the fitted curve at half-maximal effect; % is scaled to controls: 0 for no effect and ±100 for the full control effect
Target sequence (Q27686 whole entry, looked up): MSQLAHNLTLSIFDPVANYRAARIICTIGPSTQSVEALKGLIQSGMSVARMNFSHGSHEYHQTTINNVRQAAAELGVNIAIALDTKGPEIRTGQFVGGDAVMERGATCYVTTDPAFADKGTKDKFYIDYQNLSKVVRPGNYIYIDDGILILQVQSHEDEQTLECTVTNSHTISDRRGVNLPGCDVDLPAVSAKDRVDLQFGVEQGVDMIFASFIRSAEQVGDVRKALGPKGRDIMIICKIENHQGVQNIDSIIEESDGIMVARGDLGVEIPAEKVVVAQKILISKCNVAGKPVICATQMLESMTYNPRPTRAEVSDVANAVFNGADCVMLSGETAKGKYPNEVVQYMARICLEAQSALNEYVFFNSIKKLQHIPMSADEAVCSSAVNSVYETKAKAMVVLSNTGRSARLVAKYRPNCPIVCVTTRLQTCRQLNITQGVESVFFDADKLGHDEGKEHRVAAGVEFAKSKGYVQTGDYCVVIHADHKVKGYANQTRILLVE
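Purified LmPK (0.1 nM) with 0.5 mM PEP and 0.1 mM ADP in imidazole buffer pH 7.2 with MgCl2/KCl, 1 h at room temperature. ATP formed was read by luciferase luminescence and normalized to no-enzyme and uninhibited controls.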
Pf growth 48h: P. falciparum growth inhibition at 48 hours (one generation). 310,000 tested, 5.9% active. P. falciparum luciferase growth in erythrocytes, 48 h. Potency, µM (series often up to 28.7 µM), inactives show at the highest dose activity change, negative = inhibition, usual class: inhibitors; also: potency is read from the fitted curve at half-maximal effect; % is scaled to controls: 0 for no effect and ±100 for the full control effect
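Luciferase-expressing P. falciparum in infected erythrocytes (2% hematocrit, 0.1% parasitemia final) in RPMI 1640/0.5% Albumax were exposed to compound for 48 hours at 37 C, 5% CO2; growth read as luminescence.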
CHX counter: counter-screen hit for Shiga toxin inhibitors, cycloheximide. cell reporter, cycloheximide protein synthesis inhibition counterscreen. max response, %. 300,000 tested, 12% active. AID 2314; in the data active = max response mostly above about 13%, no sharp cut-off; inactive = mostly below about 14%; also: read at 38.3 µM for the half of the compounds with a filed dose; 0% is about no effect
Shiga toxin inh: inhibitors of Shiga toxin in Vero cells; Vero cells, Shiga toxin protein synthesis inhibition reporter; inhibition, % at 38.7 µM; 290,000 tested, 9.2% active; in the data active = inhibition mostly above about 28%, no sharp cut-off; inactive = mostly below about 43%; also: 0% is about no effect
* marks the source's active call; other numbers are inactive results; i = inactive; ? = inconclusive; / = no result shown; [ ] = remark or other dose. A selection: hits, their analogues and other compounds. The true share with any hit is near 22%. Unless noted, calls follow the shape of the dose curve; as a rule, active = well fitted inhibition curve with a large enough effect; inconclusive = small, poorly fitted or top-dose-only effect, or another doubt; inactive = no such curve, though single readings can be large or run the other way.

SMILES	Pf growth 96h	LmPK inhibitor	Pf growth 48h	CHX counter	Shiga toxin inh
CCC(C)Nc1nc(-c2c[nH]c3ccccc23)cs1 (centres undefined)	?	3.5%	8.28µM*	30.7*	14.8
CN(CC(=O)Nc1cccc(F)c1)C(=O)CN1C(=O)C2CCCCC2C1=O (centres undefined)	-23.2%	/	-19.0%	/	/
CC(CC(=O)O)CC(=O)Nc1cccc([N+](=O)[O-])c1 (centres undefined)	17.5%	6.6%	13.3%	-2.0	-9.1
COc1ccc(C(=O)Nc2ccccc2)cc1S(=O)(=O)NCc1ccco1	-4.7%	-2.9%	-13.7%	-1.1	30.1
Cc1ccc2cc3c(N)c(C(=O)N4CC(=O)Nc5ccccc54)sc3nc2c1	33.5%	4.6%	-7.3%	3.6	2.8
O=C(Nc1ccsc1C(=O)N1CCCC1)c1ccccc1	?	-1.5%	?	-1.3	-7.8
CCOc1ccc2ccccc2c1/C=N/NC(=O)CC1(C)OCCCO1	38.7%	1.2%	48.9%	12.5	13.3
[O-]/C(=C(\C(=S)Nc1ccccc1F)[n+]1ccccc1)c1ccc(-c2ccccc2)cc1	-7.9%	0.7%	0.0%	18.5*	93.8
Cc1c(Br)c([N+](=O)[O-])nn1CC(=O)Nc1c(C)n(C)n(-c2ccccc2)c1=O	2.94µM*	-1.4%	17.3%	1.1	-7.6
CCOC(=O)c1cn[nH]c1C(F)(F)F	56.2%	3.3%	13.5%	1.2	-1.3
COc1ccc(C[C@H]2CN3C(=NC[C@@H]3Cc3ccc(O)cc3)N2CCNC(=O)c2ccc(C)c(Br)c2)cc1	1.17µM*	4.3%	3.7µM*	-3.9	-3.3
CCOC(=O)c1c(NC(=O)CSc2nnc(N)s2)sc(C)c1-c1ccc(C)cc1	10.4µM*	6.9%	?	-3.2	-4.1
CCOc1ccc(N(CC(=O)NCCSCc2ccco2)S(=O)(=O)c2ccc(C)cc2)cc1	8.28µM*	-6.6%	?	12.1	12.0
COc1ccc(CNc2nc(-c3cccnc3)nn2C(=O)C(C)C)cc1	-17.4%	-3.5%	?	3.9	10.9
COc1cc(C(C)=O)ccc1Oc1ncnc2c1cnn2-c1ccc(F)cc1	176.8%	0.8%	163.9%	54.2*	106.3*
COc1ccccc1Nc1nc(-c2ccccc2)nc2ccccc12	-1.2%	2.1%	6.2%	-1.0	-5.5
COC(=O)c1cccc(NC(=O)c2cc3sccc3n2C)c1	3.2%	-0.4%	150.3%	28.8*	109.0*
O=C(/C=C/c1cccc(F)c1)N1CCc2ccccc21	0.0%	-15.6%	223.1%	64.7*	102.2*
O=C(CCCOc1ccc(Br)cc1)Nc1ccc(S(=O)(=O)N2CCOCC2)cc1	8.28µM*	/	?	/	/
COc1ccccc1C1CC(c2ccc(Cl)cc2)Nc2ncnn21 (centres undefined)	-1.3%	4.2%	13.1µM*	3.2	-5.7
CC1=CC(=C2C(=O)c3ccccc3C2=O)C=C(C)N1Cc1ccco1	?	-7.6%	110.3%	37.0*	65.7*
O=Nc1c2nc3ccccc3n(O)c-2c2ccccc12	?	-21.4%	82.1%	72.9*	114.7*
O=C(O)c1ccc(-c2ccccc2C(F)(F)F)s1	/	/	/	9.0	i
COc1ccc(CC(=O)N(Cc2ccccc2)c2ccc(C)cc2)cc1OC	?	-10.8%	0.3%	-2.7	-10.3
CN(CCOc1ccc(Cl)cc1)CC(O)c1ccccc1 (centres undefined)	?	0.1%	9.28µM*	4.5	-11.2
Cc1ccc(C(=O)Nc2ncc3c(n2)CC(c2ccco2)CC3=O)cc1 (centres undefined)	-5.8%	-1.8%	55.1%	25.7*	129.7
CCC(C)c1ccc(NC(=O)COC(=O)c2nc3nccc(C)n3n2)cc1 (centres undefined)	56.2%	-2.0%	33.9%	12.4	35.5
O=C(CCc1nnc(CCCc2ccccc2)o1)NCCc1ccccc1	59.3%	-2.4%	-1.7%	21.7*	43.4*
